Experimental data taken from PubChem BioAssay (Tox21).
“And” between values parts separate entries of the source, which are not always exact repeats. Equal values may be shown once. Results filed as inconclusive are left out. Where a call stands in place of a potency, no number is given. Where a structure was tested more than once in an assay, its records may differ in their call. The source made the active and inactive calls. Unless noted, the call rests on the fitted dose curve; in most records, active means well fitted curve in the direction sought with a large enough effect in the repeat runs; inconclusive means weak or mixed curves; inactive means no such curve, though single readings can be large; an effect the other way counts as inactive or inconclusive.

Columns and labels:
[1] = qHTS assay to test for compound auto fluorescence at 535 nm (green) in HEK293 cells (AID 720680)
[2] = qHTS assay to test for compound auto fluorescence at 460 nm (blue) in HEK293 cell free culture (AID 720681)
Method in brief: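 Compounds were added to cell-free DMEM with 10% FBS and fluorescence read directly. The blue channel used 405 nm excitation and 460 nm emission, with triamterene as the reference fluorophore.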

[3] = qHTS assay to test for compound auto fluorescence at 535 nm (green) in HEK293 cell free culture (AID 720682)
Method in brief: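 Cell-free medium (DMEM, 10% FBS) receives compound or DMSO by pintool. Plate read directly at Ex 485/Em 535 nm. Signal converted to fluorescein equivalency.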

[4] = qHTS assay to test for compound auto fluorescence at 590 nm (red) in HEK293 cell free culture (AID 720683)
Method in brief: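 Cell-free wells of DMEM with 10% FBS received compound, and intrinsic fluorescence was read at excitation/emission 540/590 nm. Values expressed as equivalence to Rose Bengal sodium.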

[5] = qHTS assay to test for compound auto fluorescence at 590 nm (red) in HepG2 cell free culture (AID 720684)
Method in brief: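 Compound was pinned into wells holding MEM with 10% FBS and no cells, and red fluorescence was read at Ex/Em 540/590 nm. Signal is expressed as auto fluorescence equivalency relative to Rose Bengal sodium.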

[6] = qHTS assay to test for compound auto fluorescence at 460 nm (blue) in HepG2 cell free culture (AID 720685)
Method in brief: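 Compound (23 nL) or DMSO pinned into cell-free MEM with 10% FBS; blue fluorescence read at 405/460 nm excitation/emission, expressed as auto-fluorescence equivalency to triamterene.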

[7] = qHTS assay to test for compound auto fluorescence at 535 nm (green) in HepG2 cell free culture (AID 720686)
[8] = qHTS assay to test for compound auto fluorescence at 460 nm (blue) in HepG2 cells (AID 720687)
Method in brief: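 HepG2 cells in MEM with 10% FBS, attached overnight at 37 C, were exposed to compound or DMSO for 1 hr at 37 C, 5% CO2. Blue fluorescence was read at 405/460 nm, with triamterene as reference fluorophore.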

[9] = biological target: Glucocorticoid receptor (Homo sapiens) (UniProt P04150); assay: qHTS assay to identify small molecule antagonists of the glucocorticoid receptor (GR) signaling pathway (AID 720692; active means well fitted inhibition curve with a large enough effect in the signal ratio in the repeat runs, not every such curve was filed as active; the % refers to the signal ratio; further: potency means the concentration at half of the fitted maximal effect)
Method in brief: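 Fluorescence from cleaved LiveBLAzer B/G FRET substrate reports GRE-driven beta-lactamase in HeLa cells; compounds are tested against 5 nM dexamethasone (final) over 18 h at 37 C, substrate incubation 2 h at room temperature.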

[10] = qHTS assay for identifying genotoxic compounds that show differential cytotoxicity against isogenic chicken DT40 cell lines with known DNA damage response pathways - wild type cell line (AID 743012); further: nearly all actives have a fitted effect of over 60% in size; further: potency means the concentration at half of the fitted maximal effect
Method in brief: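 Quantitative HTS on parental DT40 cells: 40 h compound treatment at 37 C/5% CO2, with viability then determined by CellTiter-Glo luminescence. Values serve as the DNA repair-proficient reference for differential cytotoxicity.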

[11] = qHTS assay for identifying genotoxic compounds that show differential cytotoxicity against isogenic chicken DT40 cell lines with known DNA damage response pathways - Rev3 mutant cell line (AID 743014); further: nearly all actives have a fitted effect of over 55% in size; further: potency means the concentration at half of the fitted maximal effect
[12] = qHTS assay for identifying genotoxic compounds that show differential cytotoxicity against isogenic chicken DT40 cell lines with known DNA damage response pathways - Rad54/Ku70 mutant cell line (AID 743015); further: nearly all actives have a fitted effect of over 60% in size; further: potency means the concentration at half of the fitted maximal effect
[13] = qHTS assay to identify small molecule antagonists of the androgen receptor (AR) signaling pathway - cell viability counter screen (AID 743033; further: nearly all actives have a fitted effect of over 45% in size)
[14] = qHTS assay to identify small molecule antagonists of the androgen receptor (AR) signaling pathway using the MDA cell line - cell viability counter screen (AID 743041; further: nearly all actives have a fitted effect of over 45% in size; further: potency means the concentration at half of the fitted maximal effect)
Method in brief: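 MDA-kb2 AR-luc cells (MMTV-luciferase, AR/GR responsive) treated with compounds plus R1881 agonist for 16 h at 37C. CellTiter-Fluor added at 15.5 h; fluorescence read after 30 min in the same wells.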

[15] = qHTS assay to identify small molecule antagonists of the thyroid receptor (TR) signaling pathway (AID 743065); further: nearly all actives have a fitted effect of over 55% in size; further: potency means the concentration at half of the fitted maximal effect
Method in brief: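 GH3.TRE-Luc rat pituitary cells (two TREs driving luciferase) were dosed with compound, then stimulated with 1 nM T3 (final) for 23.5 h at 37 C. ONE-Glo luminescence was the read-out, with CellTiter-Fluor fluorescence as the cytotoxicity counter-screen.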

[16] = biological target: Glucocorticoid receptor (Homo sapiens) (UniProt P04150); assay: qHTS assay to identify small molecule agonists of the glucocorticoid receptor (GR) signaling pathway (AID 720691; active means well fitted activation curve with a large enough effect in the signal ratio in the repeat runs, not every such curve was filed as active; the % refers to the signal ratio)
Method in brief: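 Beta-lactamase reporter activity, read as fluorescence intensity, was measured in GR-bla HeLa cells exposed to compounds for 18 h at 37 C and then loaded with LiveBLAzer B/G FRET substrate for 2 h at room temperature.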

[17] = qHTS assay to identify small molecule antagonists of the thyroid receptor (TR) signaling pathway - cell viability counter screen (AID 743064); further: nearly all actives have a fitted effect of over 50% in size; further: potency means the concentration at half of the fitted maximal effect
Method in brief: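 GH3.TRE-Luc cells, 4 h pre-plating; cpd + T3 1 nM final; 37 °C 23.5 h; CellTiter-Fluor 30 min; fluorescence read.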

[18] = qHTS assay to identify small molecule antagonists of the glucocorticoid receptor (GR) signaling pathway - cell viability counter screen (AID 720693); further: nearly all actives have a fitted effect of over 55% in size
[19] = biological target: Androgen receptor (Homo sapiens) (UniProt P10275); assay: qHTS assay to identify small molecule antagonists of the androgen receptor (AR) signaling pathway (AID 743035; active means well fitted inhibition curve with a large enough effect in the signal ratio in the repeat runs, not every such curve was filed as active; the % refers to the signal ratio)
Method in brief: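 Cell line: GeneBLAzer AR-UAS-bla GripTite (HEK293). Stimulus: R1881 added after compound. Exposure: 16 h, 37C, 5% CO2. Readout: LiveBLAzer B/G FRET fluorescence after 2 h at room temperature.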

[20] = biological target: Androgen receptor (Homo sapiens) (UniProt P10275); assay: qHTS assay to identify small molecule antagonists of the androgen receptor (AR) signaling pathway using the MDA cell line (AID 743042; further: nearly all actives have a fitted effect of over 55% in size)
Method in brief: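 MDA-kb2 breast carcinoma cells carrying MMTV-luciferase (AR/GR responsive) were co-treated with compounds and the agonist R1881 for 16 h at 37C. Inhibition read as ONE-Glo luminescence; CellTiter-Fluor fluorescence measured in parallel for cytotoxicity.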

Glucocorticoid receptor (Homo sapiens), sequence (P04150 whole entry, looked up): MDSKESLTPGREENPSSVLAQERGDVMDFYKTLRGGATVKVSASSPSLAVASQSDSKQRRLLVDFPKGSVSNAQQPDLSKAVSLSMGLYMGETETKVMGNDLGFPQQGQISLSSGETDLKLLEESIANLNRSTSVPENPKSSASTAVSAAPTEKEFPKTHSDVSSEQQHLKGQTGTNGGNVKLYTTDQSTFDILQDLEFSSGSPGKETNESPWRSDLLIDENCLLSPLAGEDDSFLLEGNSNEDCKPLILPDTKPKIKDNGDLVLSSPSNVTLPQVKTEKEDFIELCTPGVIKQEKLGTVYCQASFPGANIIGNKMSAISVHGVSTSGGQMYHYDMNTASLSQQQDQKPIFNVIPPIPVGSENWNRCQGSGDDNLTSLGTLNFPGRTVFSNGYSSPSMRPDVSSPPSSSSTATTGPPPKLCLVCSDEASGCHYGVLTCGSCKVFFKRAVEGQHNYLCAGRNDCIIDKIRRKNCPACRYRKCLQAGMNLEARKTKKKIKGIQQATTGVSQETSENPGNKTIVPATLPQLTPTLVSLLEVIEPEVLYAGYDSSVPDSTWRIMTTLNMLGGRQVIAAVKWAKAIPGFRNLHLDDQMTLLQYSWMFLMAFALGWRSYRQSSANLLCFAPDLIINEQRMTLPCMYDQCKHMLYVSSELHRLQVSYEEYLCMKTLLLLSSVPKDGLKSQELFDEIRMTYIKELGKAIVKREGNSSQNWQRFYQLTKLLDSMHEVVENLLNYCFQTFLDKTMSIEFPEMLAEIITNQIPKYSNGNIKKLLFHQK
Androgen receptor (Homo sapiens), sequence (P10275 whole entry, looked up): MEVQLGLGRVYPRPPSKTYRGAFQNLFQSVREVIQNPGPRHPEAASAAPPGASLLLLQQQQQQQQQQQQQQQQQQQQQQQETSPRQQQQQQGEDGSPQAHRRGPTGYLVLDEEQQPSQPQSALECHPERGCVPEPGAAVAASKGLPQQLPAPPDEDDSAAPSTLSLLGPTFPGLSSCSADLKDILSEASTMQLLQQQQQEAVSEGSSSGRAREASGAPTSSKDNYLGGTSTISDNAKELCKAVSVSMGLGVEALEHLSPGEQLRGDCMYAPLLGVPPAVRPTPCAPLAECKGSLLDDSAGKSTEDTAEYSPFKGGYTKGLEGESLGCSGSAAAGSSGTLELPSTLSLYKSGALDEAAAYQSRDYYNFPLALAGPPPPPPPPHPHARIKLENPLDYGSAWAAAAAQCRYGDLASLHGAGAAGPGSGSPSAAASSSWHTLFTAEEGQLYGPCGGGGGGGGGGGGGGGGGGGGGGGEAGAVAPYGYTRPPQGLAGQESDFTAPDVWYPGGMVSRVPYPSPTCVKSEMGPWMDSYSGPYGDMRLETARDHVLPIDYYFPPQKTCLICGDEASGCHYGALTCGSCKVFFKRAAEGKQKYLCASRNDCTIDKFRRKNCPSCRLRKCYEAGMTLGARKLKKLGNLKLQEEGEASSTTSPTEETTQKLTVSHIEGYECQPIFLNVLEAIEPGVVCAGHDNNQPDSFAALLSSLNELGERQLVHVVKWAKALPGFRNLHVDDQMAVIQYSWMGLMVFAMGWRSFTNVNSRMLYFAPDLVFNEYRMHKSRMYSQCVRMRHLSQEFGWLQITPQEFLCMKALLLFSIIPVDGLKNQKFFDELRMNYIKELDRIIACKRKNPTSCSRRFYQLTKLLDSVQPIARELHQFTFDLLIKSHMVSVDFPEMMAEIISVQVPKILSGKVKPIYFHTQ

| Structure (SMILES) | outcome [1] | outcome [2] | outcome [3] | outcome [4] | outcome [5] | outcome [6] | outcome [7] | outcome [8] | Potency [9] | Potency [10] | Potency [11] | Potency [12] | outcome [13] | Potency [14] | Potency [15] | Potency [16] | Potency [17] | Potency [18] | Potency [19] | Potency [20] |
| --- | --- | --- | --- | --- | --- | --- | --- | --- | --- | --- | --- | --- | --- | --- | --- | --- | --- | --- | --- | --- |
| C#C[C@]1(O)CC[C@H]2[C@@H]3CCc4cc(O)ccc4[C@H]3CC[C@@]21C | inactive | inactive | inactive | inactive | inactive | inactive | inactive | inactive | 1.54 µM (active) | 18.8 µM (active) and 48.2 µM (active) and 13.7 µM (active) | 18.8 µM (active) and 27.1 µM (active) | 21.1 µM (active) and 43 µM (active) | inactive | inactive | 16.8 µM (active) and 17.1 µM (active) and 13.7 µM (active) |  |  |  |  |  |
| O=C(O)CCCCC1CCSS1 (stereo unspecified) | inactive | inactive | inactive | inactive | inactive | inactive | inactive | inactive | inactive | inactive | inactive | inactive | inactive | inactive | inactive | inactive | inactive |  |  |  |
| CCOCCO | inactive | inactive | inactive | inactive | inactive | inactive | inactive | inactive | inactive | inactive | inactive | inactive | inactive | inactive | inactive | inactive | inactive |  |  |  |
| N[C@@H](Cc1c[nH]c2ccc(O)cc12)C(=O)O | inactive | inactive | inactive | inactive | inactive | inactive | inactive | inactive | inactive | inactive | inactive | inactive | inactive | inactive | inactive | inactive | inactive |  |  |  |
| C/C=C/c1ccc(O)c(OC)c1 | inactive | inactive | inactive | inactive | inactive | inactive | inactive | inactive |  | inactive | inactive | inactive | inactive | inactive |  |  | inactive |  |  |  |
| CN(C)C=O | inactive | inactive | inactive | inactive | inactive | inactive | inactive | inactive |  | inactive | inactive | inactive | inactive | inactive | inactive |  | inactive | inactive |  |  |
| Nc1ccc(N=Nc2ccccc2)c(N)n1 | inactive | inactive | inactive | inactive | inactive | inactive | inactive | inactive |  | 4.22 µM (active) and 61.1 µM (active) | 4.22 µM (active) | 7.5 µM (active) | inactive | inactive |  |  | 21.1 µM (active) and 34.6 µM (active) | inactive |  |  |
| CC(=O)OC/C=C(C)/C=C/C=C(C)/C=C/C1=C(C)CCCC1(C)C | inactive | inactive | inactive | inactive | inactive | inactive | inactive | inactive |  | 61.1 µM (active) | inactive and 59.6 µM (active) and 54.5 µM (active) | 47.4 µM (active) and 30.6 µM (active) | inactive | inactive | inactive |  | inactive |  |  |  |
| C[C@]12C=CC(=O)C=C1CC[C@@H]1[C@@H]2C(=O)C[C@@]2(C)[C@H]1CC[C@]2(O)C(=O)CO | inactive | inactive | inactive | inactive | inactive | inactive | inactive | inactive |  | inactive | inactive and 4.86 µM (active) | inactive | inactive | inactive | inactive |  | inactive | inactive |  |  |
| Cc1cccc(C)c1O | inactive | inactive | inactive | inactive | inactive | inactive | inactive | inactive |  | inactive | inactive | inactive | inactive | inactive | inactive |  | inactive | inactive | inactive | inactive |
| CCN(CC)CCOC(=O)c1ccc(N)cc1 | inactive | inactive | inactive | inactive | inactive | inactive | inactive | inactive |  | inactive | inactive | inactive | inactive | inactive | inactive |  | inactive | inactive |  |  |
| CO[C@H]1C=CO[C@@]2(C)Oc3c(C)c(O)c4c(O)c(c(/C=N/N5CCN(C)CC5)c(O)c4c3C2=O)NC(=O)/C(C)=C\C=C[C@H](C)[C@H](O)[C@@H](C)[C@@H](O)[C@@H](C)[C@H](OC(C)=O)[C@@H]1C | inactive | inactive | inactive | inactive | inactive | inactive | inactive | inactive |  | 21.1 µM (active) and 31 µM (active) | 29.8 µM (active) and 24.6 µM (active) | 26.6 µM (active) and 15.5 µM (active) | inactive | 26.6 µM (active) | inactive |  | 26.6 µM (active) and 34.8 µM (active) | inactive |  |  |
| O=C1CCCCCN1 | inactive | inactive | inactive | inactive | inactive | inactive | inactive | inactive |  | inactive | inactive | inactive | inactive | inactive | inactive |  | inactive | inactive |  |  |
| OC[C@@H](O)[C@@H](O)[C@H](O)[C@H](O)CO | inactive | inactive | inactive | inactive | inactive | inactive | inactive | inactive |  | inactive | inactive | inactive | inactive | inactive | inactive |  | inactive |  |  |  |
| CCn1cc(C(=O)O)c(=O)c2ccc(C)nc21 | inactive | inactive | inactive | inactive | inactive | inactive | inactive | inactive |  | inactive | inactive | inactive | inactive | inactive | inactive |  | inactive | inactive |  |  |
| COCCOCCOC | inactive | inactive | inactive | inactive | inactive | inactive | inactive | inactive |  | inactive | inactive | inactive | inactive | inactive | inactive |  | inactive |  | inactive | inactive |
| O=[N+]([O-])c1ccc(O)cc1 | inactive | inactive | inactive | inactive | inactive | inactive | inactive | inactive |  | 27.3 µM (active) and 61.1 µM (active) | inactive and 43.3 µM (active) and 54.5 µM (active) | inactive and 54.5 µM (active) | inactive | inactive |  |  | 61.1 µM (active) | inactive |  |  |
